# Assay results from PubChem BioAssay (NCI).
# About 83,000 compounds went through this panel and 20% of them were active in at least one assay; those are over-represented in the sample as a whole.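 Each cell line was grown in a 96-well plate and treated with one concentration of compound for 48 hours. Values below 10 were considered active.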 A number with no mark means an inactive call. Active and inactive are the calls of the source.
# Legend:
# Assay in all cases: NCI-60 one-dose screen, 48 h (100 = growth as untreated, 0 = no growth, -100 = all killed)
# Settings in all cases: 10 µM unless noted
# T-47D breast = test system: T-47D breast
# BT-549 breast = test system: BT-549 breast
# MDA-MB-435 melanoma = test system: MDA-MB-435 melanoma
# SW-620 colon = test system: SW-620 colon
# MCF7 breast = test system: MCF7 breast
# HCT-116 colon = test system: HCT-116 colon
# HCC-2998 colon = test system: HCC-2998 colon
# KM12 colon = test system: KM12 colon
Structure (SMILES),growth (T-47D breast),growth (BT-549 breast),growth (MDA-MB-435 melanoma),growth (SW-620 colon),growth (MCF7 breast),growth (HCT-116 colon),growth (HCC-2998 colon),growth (KM12 colon)
CCCCC[C@H]1C/C=C2/C(=O)C(Cl)=C[C@@H]2C/C=C\CCCC(=O)O1,-33.7% (active),-77.3% (active),-48.2% (active),-48.8% (active),0.987% (active),-86.9% (active),-68.7% (active),-33.9% (active)
Cn1cc(-c2csc(-c3c[nH]c4ccc(F)cc34)n2)c2cccnc21,44.3%,57.4%,-28% (active),26.5%,19.3%,23.1%,71.7%,20.6%
O=C(Nc1ccc(/C=C2\SC(=O)N(Cc3ccc(OC(F)(F)F)cc3)C2=O)cc1)c1ccc(Cl)c([N+](=O)[O-])c1,4.78% (active),75.3%,99.6%,2.11% (active),1.61% (active),67.5%,96.7%,53.1%
Cc1cc(N(CCCNc2ccnc3cc(Cl)ccc23)Cc2ccco2)nc(Cl)n1,21.8%,35.2%,72.2%,66.2%,42.4%,28.2%,75.2%,65.7%
Nc1c(C(=O)Nc2cccc3ccccc23)sc2nc3c(cc12)CCCC3,55.7%,64.6%,-63.1% (active),31%,20.6%,20.7%,26.7%,26.7%
CCN1CCN(C(=O)[C@@]2(C)CC[C@]3(C)CC[C@]4(C)C(=CC(=O)[C@@H]5[C@@]6(C)CC[C@H](OC7C[C@@H](O)[C@@H](O)C(C)O7)C(C)(C)[C@@H]6CC[C@]54C)[C@@H]3C2)CC1 (stereo not given in full),82.6%,87.1%,20.4%,36.7%,24.5%,1.7% (active),37.7%,30.8%
C#CCn1c2c(c3ccccc31)C[C@]1(C)[C@H]3CC[C@@H]4[C@@H]5C(=CCC[C@H]5C(=C)C)CC[C@@]4(C)[C@]3(C)CC[C@H]1C2(C)C,106%,100%,102%,98.2%,95.7%,101%,102%,102%
CC(C)=CCC/C(C)=C/CC/C(C)=C/CSC[C@H](NC(=O)CCCCCN1CCN(C)CC1)C(=O)NC1CCCCCC1,36.9%,90.5%,50.2%,-22.1% (active),7.39% (active),-61% (active),19.3%,66.1%
Brc1cnc2[nH]cc(-c3nnc(-c4ccccc4)o3)c2c1,56.5%,82%,78%,86.4%,63.6%,55.7%,104%,68.9%
COC(=O)[C@]12CC[C@@H](C)[C@H](C)[C@@H]1C1=CC(=O)[C@@H]3[C@@]4(C)C[C@@H](OC(C)=O)[C@H](OC(C)=O)[C@@](C)(COC(C)=O)[C@@H]4C(=O)C[C@@]3(C)[C@]1(C)CC2,45.1%,17.8%,57.8%,50.2%,42.5%,22.6%,68.7%,44.7%
C=C1C(=O)O[C@H]2[C@H]1CC/C(Cn1cc(-c3ccc(OC)cc3)nn1)=C\CC[C@@]1(C)O[C@@H]21,-71% (active),50%,-26.9% (active),-50.2% (active),-41.3% (active),-83.6% (active),2.05% (active),65.5%
COc1cc(-c2cc3ncccc3c3nc(OCCN(C)C)c4cccnc4c23)cc(OC)c1OC,37%,41.6%,18.1%,17.4%,3.86% (active),-21.8% (active),17.1%,18.7%
Cc1cc(Cl)c2c(N(C)C)cccc2n1,94.7%,98.3%,106%,88.7%,79.3%,92.3%,97.1%,109%
N#Cc1cnc2cc(OC[C@@H](O)CO)c(NC(=O)C3CCCC3)cc2c1Nc1ccc(OCc2cccc(F)c2)c(Cl)c1,-15.1% (active),-72.8% (active),20.3%,15.8%,-68.1% (active),-32.2% (active),-65.2% (active),45%
COc1ccc(C(=O)c2cc(OC)c(OC)c(OC)c2)cc1/C=C/C(=O)c1cc(OC)c(OC)c(OC)c1,89.7%,86.8%,65.2%,92.9%,75.2%,67.8%,100%,86.6%
C[C@H]1OC(=O)/C=C/[C@@H](O)[C@@H](O)CCCCCCCC[C@@H]1O,59.9%,105%,106%,102%,101%,88.4%,102%,101%
COC(=O)[C@]12CC[C@@H](C)[C@H](C)[C@@H]1C1=CC[C@@H]3[C@@](C)(CC#N)C4=C(C[C@@]3(C)[C@]1(C)CC2)OC[C@]4(C)C=O,-9.08% (active),-15.2% (active),3.05% (active),0.614% (active),-10.2% (active),3.7% (active),-45.3% (active),4.23% (active)
O=S(=O)(NCCNc1cc(-c2cn(-c3ccccc3)nc2-c2cccc(O)c2)ccn1)c1ccc(C(F)(F)F)cc1,18.3%,65.2%,42.4%,64.8%,25.9%,28.4%,8.21% (active),46.5%
N#CC1=C(N)Oc2c(sc3c(F)cccc23)C1c1ccc(Cl)cc1 (stereo not given),33.2%,19.4%,-32% (active),26.9%,14.8%,14.4%,87.7%,33.9%
Cc1ccc(C)c2c1CCC2C(C)C (stereo not given),91.2%,100%,108%,106%,107%,96%,101%,101%
Cc1ccc(NC2CC(=O)N(c3c(C)cc(C)cc3C)C2=O)c(C)c1 (stereo not given),99.4%,113%,103%,101%,92.9%,105%,112%,102%
COc1ccc2c(c1)c(-c1nc(-c3c[nH]c4ncccc34)cs1)cn2CCCN1CCCCC1,66.1%,67.5%,-84.6% (active),-43.3% (active),10% (active),25.9%,88.5%,47.3%
O=C(NCN1C(=O)c2cccc3cccc(c23)C1=O)N1CCC(Cc2ccccc2)CC1,88%,98.4%,104%,100%,87.5%,87%,109%,99.4%
Fc1ccc(Nc2nc(Nc3ccc(-c4nc5ccccc5[nH]4)cc3)nc(N3CCCC3)n2)cc1,44.6%,85.1%,98.1%,0.692% (active),32.7%,-53.6% (active),55.7%,83.8%
Cc1cc(N2CCN(C)CC2)nc(N(CCNc2ccnc3cc(Cl)ccc23)Cc2ccco2)n1,40.4%,31.1%,-39.8% (active),38.2%,17.1%,17.1%,92.7%,34.2%
O=C1CNCCN1,110%,100%,107%,104%,89.3%,101%,111%,110%
CC1(C)NC2=C(C(Nc3cccnc3)N1)C(c1ccc([N+](=O)[O-])cc1)C(C(=O)c1ccc(N=[N+]=[N-])cc1)O2 (stereo not given),102%,99.7%,105%,104%,97.5%,104%,110%,105%
COC(=O)[C@@H]1[C@H]2C[C@H]3c4[nH]c5cc(OC)ccc5c4CCN3C[C@@H]2C[C@H](OC(=O)/C=C/c2ccnc(OC)c2)[C@H]1OC,67.1%,81.2%,97.5%,98.3%,72.6%,73.4%,105%,98.8%
COc1cc2c(cc1-c1c(C)noc1C)ncc1nc(C3CCCCC3)n([C@@H](C)COC(F)F)c12,25%,52.9%,28.2%,59.2%,12.1%,24.8%,50.5%,35.9%
Cc1cc2nc3c4cc([N+](=O)[O-])cc([N+](=O)[O-])c4n(CCN(C)C)c3nc2cc1C,73.6%,90.7%,92.1%,45.6%,63.2%,45.3%,88.2%,77.1%
